# JMJD2A Tudor inh: qHTS Assay for Inhibitors of JMJD2A-Tudor Domain; actives 4.4% (n = 390,000); AlphaScreen JMJD2A-Tudor / H3K4me3 peptide binding; Potency, µM (doses to about 114 µM), hits mostly inhibitors; Lysine-specific demethylase 4A (Homo sapiens), O75164; note: nearly all actives have a fitted effect of over 50% in size
# G9a block: qHTS Assay for Inhibitors of Histone Lysine Methyltransferase G9a; Histone-lysine N-methyltransferase EHMT2 (Homo sapiens), Q96KQ7; G9a H3K9 monomethylation, AlphaScreen, 2 h; Potency, µM (titrated, usually from 102 µM), actives largely listed as inhibitors; actives 8.8% (n = 350,000); note: nearly all actives have a fitted effect of over 75% in size
# Target sequence (Q96KQ7 913-1193 limits assumed): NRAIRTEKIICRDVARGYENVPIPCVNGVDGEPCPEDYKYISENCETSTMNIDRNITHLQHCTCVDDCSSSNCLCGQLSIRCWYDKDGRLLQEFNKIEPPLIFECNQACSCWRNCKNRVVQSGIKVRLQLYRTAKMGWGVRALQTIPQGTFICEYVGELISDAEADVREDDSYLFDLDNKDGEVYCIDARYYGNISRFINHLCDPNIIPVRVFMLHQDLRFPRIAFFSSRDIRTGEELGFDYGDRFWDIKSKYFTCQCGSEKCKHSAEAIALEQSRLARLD
#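 G9a (20 nM) preincubated 15 min RT with compounds, then 500 nM biotinylated H3K9 peptide and 20 uM SAM added; 2 h RT reaction. Monomethyl-H3K9 product detected by AlphaScreen with anti-H3K9me1 antibody, streptavidin donor and anti-rabbit IgG acceptor beads.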
# Sfp PPTase inh: qHTS Assay for Inhibitors of Bacillus subtilis Sfp phosphopantetheinyl transferase (PPTase); Biochemical Sfp PPTase activity, qHTS; AID 1490, 2009; Potency, µM, actives largely listed as inhibitors; 4'-phosphopantetheinyl transferase ffp (Bacillus subtilis), Q9F4F7; actives 3.5% (n = 310,000);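 note: the enzyme is Sfp with the accession as filed and its product quenches rhodamine fluorescence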
#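 Fluorescence-quenching assay with 15 nM Sfp, 5 uM rhodamine-CoA and 12.5 uM BHQ-2-labelled ybbR peptide in pH 7.6 Hepes/MgCl2 buffer. Enzyme was pre-incubated with compound for 15 min at room temperature. Rate was taken from the 30-min fluorescence change (525/598 nm).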
# BAZ2B inh: qHTS Assay for Inhibitors of BAZ2B; Bromodomain adjacent to zinc finger domain protein 2B (Homo sapiens), Q9UIF8; AlphaScreen BAZ2B-H3K14Ac peptide displacement; Potency, µM (top dose mostly 114 µM), usual class: inhibitors; actives 4.4% (n = 360,000); AID 504333, 2011; note: nearly all actives have a fitted effect of over 60% in size
#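 Multi-concentration screen (max 110 uM) measuring displacement of acetylated histone H3 peptide from BAZ2B by AlphaScreen, using 50 nM protein, 50 nM peptide and 10 ug/mL streptavidin donor plus Ni-chelate acceptor beads.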
# HP1b binding inh: HTS for Inhibitors of HP1-beta Chromodomain Interactions with Methylated Histone Tails; Chromobox protein homolog 1 (Homo sapiens), P83916; AlphaScreen HP1-beta / biotin-H3K9me3 peptide binding; Potency, µM (series often up to 114 µM), hits mostly inhibitors; actives 0.56% (n = 390,000); AID 540317, 2011; note: nearly all actives have a fitted effect of over 70% in size
# Target sequence (P83916 whole entry, looked up): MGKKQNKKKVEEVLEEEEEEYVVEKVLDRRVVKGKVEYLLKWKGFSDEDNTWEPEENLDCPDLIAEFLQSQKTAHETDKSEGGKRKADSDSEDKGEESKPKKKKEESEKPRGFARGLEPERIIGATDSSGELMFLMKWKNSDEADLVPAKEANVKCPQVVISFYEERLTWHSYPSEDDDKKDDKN
#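 AlphaScreen: HP1-beta (50 nM) preformed 30 min with biotin-H3(1-18)K9me3 peptide (50 nM) in PBS pH 7.4, 0.01% Tween-20. Compound added for 30 min at RT, then streptavidin donor/nickel chelate acceptor beads (10 ug/mL) for 30 min.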
# PLK1 PBD inh: qHTS for Inhibitors of PLK1-PDB (polo-like kinase 1 - polo-box domain): Primary Screen; Serine/threonine-protein kinase PLK1 (Homo sapiens), P53350; Plk1 PBD binding of FITC phosphopeptide, fluorescence polarization; Potency, µM, usual class: inhibitors; actives 2.8% (n = 360,000); AID 720504, 2013; note: series mostly up to about 57 µM; nearly all actives have a fitted effect of over 65% in size
# A number is an active result; – = inactive; ? = inconclusive; · = not tested or not shown; ! = not confirmed by another sample; [ ] = dose if it differs, or a comment. A selection: hits, their analogues and other compounds. The true share with any hit is near 12%. Calls come from the whole dose curve; as a rule, active = well fitted curve in the direction sought with a large enough effect; inconclusive = small, poorly fitted or top-dose-only effect, or another doubt; inactive = no such curve, though single readings can be large; an effect the other way counts as inactive or inconclusive.
SMILES,JMJD2A Tudor inh,G9a block,Sfp PPTase inh,BAZ2B inh,HP1b binding inh,PLK1 PBD inh
Nc1ccccc1SSc1ccccc1N,32µM,1.6µM,3.5µM,45µM,?,0.6µM
O=C(NCCCN1CCCC1)c1ccc2c(Cl)c3c(nc2c1)CCCC3,–,?,79µM,–,–,–
O=C(CSc1ccc2nnc(-c3ccc(Cl)cc3)n2n1)N1CCCc2ccccc21,–,31.6µM,–,–,–,–
CCCc1cc(=O)[nH]c(SCc2nc(-c3ccc(OC)cc3)no2)n1,–,–,·,–,–,·
COc1cc2[nH]c3c(=O)n(CCN(C(C)C)C(C)C)cnc3c2cc1OC,–,79µM,–,–,–,–
CC1CCN(CCCNC(=O)c2ccc(Cn3c(=S)[nH]c4ccc(Br)cc4c3=O)cc2)CC1,·,18µM,–,?,·,·
Cn1cc([N+](=O)[O-])c(C(=O)Nc2sc3c(c2C#N)CCC3)n1,–,–,–,–,–,–
COC(=O)c1ccccc1NC(=S)NC(=O)C1CC1,–,50.1µM,–,?,–,–
COc1ccc(N2CCN(C(=O)c3ccc(F)cc3)CC2)c([N+](=O)[O-])c1,–,–,–,?,–,–
COc1cccc(NC(=S)N2CCn3cccc3C2c2cccnc2)c1 (centres undefined),–,28µM,–,50µM,–,?
COc1ccccc1NC(=O)Nc1nc(CC(=O)Nc2ccc(N(C)C)cc2)cs1,25µM,11µM,·,13µM,40µM,–
CCOCCn1c(SCC(=O)OCc2ccccc2)nc2c1c(=O)[nH]c(=O)n2C,–,–[12.7 µM],–,–,–,21µM
CC(C)N1CCc2c(sc(NC(=O)c3nc4ccccc4s3)c2C(N)=O)C1,?,44.7µM,–,–,–,–
NCC(=O)Nc1cccc(-c2nn3c(=O)cc(N4CCNCC4)nc3s2)c1,–,·,·,·,·,·
Cc1cc(C)c(OCCCCN2CCC(C)CC2)c(Br)c1,5.01µM,–,–,?,?,–
O=C(N/N=C/c1cccc([N+](=O)[O-])c1O)C(O)(c1ccccc1)c1ccccc1,?,·,?,–,–,–
C#CCOCCOCCOCCNc1nc(N2CCN(C(=O)C(Cc3ccc(O)cc3)n3cc(C(N)CC(C)C)nn3)CC2)nc(N2CCN(C(=O)C(Cc3cc4ccccc4[nH]3)n3cc(C(N)Cc4ccc(O)cc4)nn3)CC2)n1 (centres undefined),·,–[12.7 µM],–,35µM,·,·
O=C(Nc1ccc(-c2nnc3n2CCCCC3)cc1)c1cc2ccccc2o1,–,–,–,–,–,–
COc1cc2nc(N(C)CCCNC(=O)C3CCCO3)nc(N)c2cc1OC (centres undefined),·,11µM!,–,–,·,·
Cc1ccc(NC(=O)Cc2nn(C)c(=O)c3ccccc23)cc1F,35µM,–,–,–,–,3µM
Cc1nnc(SCC(=O)c2c(N)n(C)c(=O)n(C)c2=O)[nH]c1=O,–[11.4 µM],–,–,–,–,23.8µM
COc1cc2nc(=S)n3[nH]c(CCn4c(C)nc5ccccc54)nc3c2cc1OC,?,?,?,–,–,–
CC(=O)Nc1ccc(NC(=O)CSC2=NCCS2)cc1,–,?,–,–,–,–
CCCCCn1c(CCNC(=O)c2cccc(C)c2)nc2ccccc21,–,–,·,–,–,·
COc1cc(C2c3c(oc4ccccc4c3=O)C(=O)N2c2nncs2)cc(OC)c1OC (centres undefined),–,–,·,–,–,·
CC(C)C1=CC2=CCC3C(C)(C(=O)O)CCCC3(C)C2CC1 (centres undefined) (tested in a mixture with another compound),·,70.8µM,–,–,·,·
COc1ccccc1C(=O)N(CCN(C)C)c1nc2cc(C)cc(C)c2s1,?,?,–,·,–,–
